# From PubChem BioAssay (NCATS)
# Records with an inconclusive call do not appear. Values without a mark were called inactive. The source made the active and inactive calls. The call rests on the fitted dose curve; in most records, active means well fitted inhibition curve with a large enough effect; inconclusive means small, poorly fitted or top-dose-only effect; inactive means flat fitted curve, though single readings scatter. Where a SMILES comes first, the peptide text is derived from it. [ ]: non-standard residue; d: D form. pGlu = O=C1CC[C@@H](C(=O)O)N1
# Legend:
# [1] = test system: CRL-7250; test: Cytotoxic Profiling of Annotated Libraries Using Quantitative High-Throughput Screening (AID 1296008); details: Five cell lines viability, CellTiter-Glo ATP luminescence, 48-72 h; max response: hits give low values; on max response: on the % scale 0 is the no-effect control and ±100 the full control effect
# How it was run: (§1)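 Compounds were pin-transferred onto cells and incubated 48 or 72 hr at 37 degree Celsius, 95% humidity. CellTiter-Glo was added, plates sat 10 min at room temperature, then ATP-coupled luminescence was imaged as the viability read-out.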
# [2] = test system: HEK293; test: as above; details: Five cell lines viability, CellTiter-Glo ATP luminescence, 48-72 h; max response: hits give low values
# How it was run: as §1
# [3] = test system: KB-3-1; test: as above; details: Five cell lines viability, CellTiter-Glo ATP luminescence, 48-72 h; max response: hits give low values
# How it was run: as §1
# [4] = test system: NIH3T3; test: as above; details: Five cell lines viability, CellTiter-Glo ATP luminescence, 48-72 h; max response: hits give low values
# How it was run: as §1
# [5] = test system: HaCat; test: as above; details: Five cell lines viability, CellTiter-Glo ATP luminescence, 48-72 h; max response: hits give low values
# How it was run: as §1
# [6] = test system: SC27B; test: qHTS profiling for inhibitors of Plasmodium falciparum proliferation (AID 504749); details: P. falciparum in erythrocytes, SYBR Green DNA, 72 h; series mostly up to 28.7 µM
# How it was run: (§2)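 Fluorescence of SYBR Green-bound parasite DNA, read at 485/535 nm, served as the growth measure. Infected erythrocytes were cultured with compound 72 h; artemisinin (0.29 uM) and DMSO wells defined the normalization range.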
# [7] = test system: TAB109; test: as above; details: P. falciparum in erythrocytes, SYBR Green DNA, 72 h; series mostly up to 28.7 µM
# How it was run: as §2
# [8] = test system: TAB113; test: as above; details: P. falciparum in erythrocytes, SYBR Green DNA, 72 h; series mostly up to 28.7 µM
# How it was run: as §2
# [9] = test system: TAB165; test: as above; details: P. falciparum in erythrocytes, SYBR Green DNA, 72 h; series mostly up to 28.7 µM
# How it was run: as §2
# Further: nearly all actives have a fitted effect of over 60% in size.
# Potency means the concentration at half of the fitted maximal effect.
smiles,measurement,setting,value
c1ccc2occc2c1,max response,[1],-10.5%
same,max response,[2],-7.13%
same,max response,[3],-9.71%
same,max response,[4],-3.85%
CC(=O)Oc1ccc(C2(c3ccc(OC(C)=O)cc3)Oc3ccccc3NC2=O)cc1,Potency,[1],8.41 µM (active)
same,Potency,[2],7.5 µM (active)
same,Potency,[3],18.4 µM (active)
CN1[C@@H]2CC[C@H]1CC(NC(=O)n1c(=O)[nH]c3ccccc31)C2 (some centres undefined),max response,[1],-3.19%
same,max response,[2],-4.57%
same,max response,[3],-6.43%
same,max response,[4],1.08%
COCCc1ccc(OCC2CO2)cc1 (centres undefined),max response,[1],1.12%
same,max response,[2],1.88%
same,max response,[4],-4.27%
O=c1[nH]sc2cc(Cl)ccc12,max response,[1],-108%
same,max response,[2],-119%
same,max response,[4],-92.7%
Cc1onc(-c2ccccc2)c1C(=O)Cl,max response,[1],-2.71%
same,max response,[2],0.397%
same,outcome,[5],inactive
same,max response,[4],4.1%
Cc1ccc(C(=O)Oc2ccc(C(O)CNC(C)(C)C)cc2OC(=O)c2ccc(C)cc2)cc1 (centres undefined),max response,[1],-6.97%
same,max response,[2],1.15%
same,outcome,[5],inactive
same,outcome,[4],inactive
O=C1NC(c2ccccc2)(c2ccccc2)C(=O)N1COP(=O)(O)O,outcome,[1],inactive
same,outcome,[2],inactive
same,max response,[5],-3.47%
same,outcome,[4],inactive
Cc1nc([N+](=O)[O-])cn1-c1ccc([N+](=O)[O-])cc1,max response,[1],1.02%
same,max response,[2],0.842%
same,outcome,[5],inactive
same,outcome,[4],inactive
O=C(O)CCCC[P+](c1ccccc1)(c1ccccc1)c1ccccc1,max response,[1],1.78%
same,outcome,[2],inactive
same,outcome,[5],inactive
same,max response,[4],3.89%
CCCCCOc1ccccc1/C(=C\SC)n1ccnc1,max response,[1],-4.59%
same,Potency,[2],26.6 µM (active)
same,max response,[4],-29.1%
CCCCN(CCN(CCCC)C(=O)N1CCOCC1)C(=O)N1CCOCC1,max response,[1],-1.09%
same,max response,[2],-9.35%
same,outcome,[5],inactive
same,max response,[4],-9.41%
COC(=O)c1c(Cl)c(Cl)c(C(=O)OC)c(Cl)c1Cl,max response,[1],-7.84%
same,max response,[2],-21.7%
same,max response,[3],-7.26%
same,max response,[4],-9.58%
CCNC(=O)[C@@H]1CCCN1C(=O)[C@H](CCCN=C(N)N)NC(=O)[C@H](CC(C)C)NC(=O)CNC(=O)[C@H](Cc1ccc(O)cc1)NC(=O)[C@H](CO)NC(=O)[C@H](Cc1c[nH]c2ccccc12)NC(=O)[C@H](Cc1cnc[nH]1)NC(=O)[C@@H]1CCC(=O)N1 ([pGlu]HWSYGLRP-NHEt),outcome,[1],inactive
same,max response,[2],-8.7%
same,max response,[4],-1.57%
CC1(C)O[C@@H]2C[C@H]3[C@@H]4CCC5=CC(=O)C=C[C@]5(C)[C@@]4(F)[C@@H](O)C[C@]3(C)[C@]2(C(=O)CO)O1,max response,[1],-0.473%
same,max response,[2],-6.9%
same,max response,[5],-7.17%
same,max response,[4],-1.75%
Cc1ccc(C(=O)C(=O)O)cc1C,max response,[1],-7.54%
same,outcome,[2],inactive
same,max response,[4],2.73%
CCOc1ccccc1OCC1CNCCO1 (centres undefined),max response,[1],-6.41%
same,outcome,[2],inactive
same,max response,[5],0.667%
same,outcome,[4],inactive
C[C@@H]1C[C@H]2[C@@H]3CCC4=CC(=O)C=C[C@]4(C)[C@@]3(F)[C@@H](O)C[C@]2(C)[C@@]1(O)C(=O)COC(=O)c1ccncc1,max response,[1],-11%
same,max response,[2],-6.52%
same,max response,[4],-6.36%
Nc1ccc(C(=O)N2CC3CC(CN(Cc4ccccc4)C3)C2)cc1,max response,[1],-9.41%
same,outcome,[2],inactive
same,max response,[5],3.27%
same,outcome,[4],inactive
CCN1CCCC1CN (centres undefined),max response,[1],3.84%
same,outcome,[2],inactive
same,max response,[4],-1.87%
Nc1c(I)cc(I)c(C(=O)N(CCC(=O)O)c2ccccc2)c1I,max response,[1],1.19%
same,max response,[2],-0.316%
same,outcome,[5],inactive
same,max response,[4],0.521%
CO[C@@H]1[C@@H](OC)[C@H](C)[C@@](O)(CC(=O)O)O[C@H]1[C@H](C)[C@H]1O[C@@]2(CC[C@@](C)([C@H]3CC[C@@](C)([C@@H]4O[C@@H]([C@H]5O[C@](C)(O)[C@H](C)C[C@@H]5C)C[C@@H]4OC4C[C@H](OC)[C@@H](OC)[C@H](C)O4)O3)O2)C[C@H](O)[C@H]1C (some centres undefined),Potency,[1],0.944 µM (active)
same,Potency,[2],0.237 µM (active)
same,Potency,[3],16.4 µM (active)
same,Potency,[4],6.68 µM (active)
CC(C)CCCC(C)NCCC(C)C (centres undefined),max response,[1],-5.37%
same,max response,[2],-7.84%
same,max response,[5],3.37%
same,outcome,[4],inactive
CCOC(=O)C(=O)c1csc(NC=O)n1,max response,[1],-5.63%
same,max response,[2],3.1%
same,max response,[5],4.32%
same,max response,[4],0.793%
Oc1ccccc1-c1nnco1,outcome,[1],inactive
same,outcome,[2],inactive
same,outcome,[5],inactive
same,max response,[4],1.39%
O=C(Nc1ccc(S(=O)(=O)N2CCOCC2)cc1)c1cc(Cl)ccc1NS(=O)(=O)c1ccc(Cl)s1,max response,[1],-9.47%
same,outcome,[2],inactive
same,outcome,[4],inactive
NCC[C@H](O)C(=O)N[C@@H]1C[C@H](N)[C@@H](O[C@H]2O[C@H](CN)[C@@H](O)[C@H](O)[C@@H]2O)[C@H](O)[C@@H]1O[C@H]1O[C@H](CO)[C@@H](O)[C@H](N)[C@@H]1O,max response,[1],-2.25%
same,max response,[2],-4.69%
same,outcome,[5],inactive
same,max response,[4],-2.83%
CCCCCCCCCCCCCCCCCCNC(=O)OC1CCN(C(=O)OC[C@H](COC(=O)N(Cc2cccc[n+]2CC)C(=O)c2ccccc2OC)OC)CC1,Potency,[1],8.41 µM (active)
same,Potency,[2],7.5 µM (active)
same,Potency,[3],6.51 µM (active)
CNC(=O)c1cnn(-c2nc(N)c3ncn([C@@H]4O[C@H](CO)[C@@H](O)[C@H]4O)c3n2)c1,max response,[1],-10.9%
same,outcome,[2],inactive
same,max response,[4],-3.79%
NS(=O)(=O)c1cc2c(cc1Cl)CN(C1CCCCC1)C2=O,max response,[1],-6.27%
same,outcome,[2],inactive
same,max response,[4],4.87%
CCn1ccc(NS(=O)(=O)c2ccc(N)cc2)nc1=O,max response,[1],4.48%
same,max response,[2],-20.6%
same,outcome,[5],inactive
same,outcome,[4],inactive
CCNC(=O)NCCCOc1cccc(CN2CCCCC2)c1,max response,[1],-12.2%
same,max response,[2],-59.3%
same,max response,[3],-12.8%
same,outcome,[4],inactive
CC(C)C(=O)Nc1cccc(C(F)(F)F)c1,max response,[1],3.59%
same,max response,[2],3.73%
same,outcome,[5],inactive
same,max response,[4],2.63%
O=C(O)Cc1ccccc1Oc1ccc(Cl)cc1Cl,max response,[1],1.12%
same,max response,[2],3.66%
same,outcome,[3],inactive
same,max response,[4],-11.6%
CCc1cccc2c(CCO)c[nH]c12,max response,[1],-8.62%
same,max response,[2],-6.21%
same,max response,[5],2.18%
same,max response,[4],1.36%
C[C@H](CN1CCCC1)C(=O)c1ccc(C(F)(F)F)cc1,max response,[1],3.63%
same,max response,[2],-20.1%
same,max response,[3],4.58%
same,max response,[4],-14.5%
Cc1ccc(-c2ccccc2C#N)cc1,max response,[1],2.16%
same,outcome,[2],inactive
same,outcome,[5],inactive
same,max response,[4],3.01%
O=C(CCCl)NCc1ccccc1,max response,[1],-8.2%
same,max response,[2],-4.62%
same,outcome,[5],inactive
same,outcome,[4],inactive
CN(C)C(=O)CNC(=O)Cc1ccccc1,max response,[1],-7.63%
same,max response,[2],-9.26%
same,max response,[4],-5.07%
CC(=O)[C@@]1(O)CC[C@H]2[C@@H]3C[C@H](C)C4=CC(=O)CC[C@]4(C)[C@H]3CC[C@@]21C,max response,[1],-14.2%
same,max response,[5],-16.6%
same,max response,[3],-7.02%
CCCc1ccc(OCC(=O)N2CCN(C(=O)COc3ccc(CCC)cc3OC)CC2)c(OC)c1,max response,[1],-1.28%
same,max response,[5],5%
same,max response,[4],0.399%
Nc1ccc2c(c1)CN1C(=O)c3ccccc3C1=N2,Potency,[1],8.2 µM (active)
same,Potency,[2],5.8 µM (active)
same,Potency,[4],7.31 µM (active)
COC(=O)C1=C(C)NC(C)=C(C(=O)OCCc2ccc(N3CCN(C(c4ccccc4)c4ccccc4)CC3)cc2)C1c1cccc([N+](=O)[O-])c1 (centres undefined),max response,[1],-8.49%
same,outcome,[5],inactive
same,max response,[4],-0.486%
CN1CC[C@H](c2c(O)cc(O)c3c(=O)cc(-c4ccccc4Cl)oc23)[C@H](O)C1,Potency,[1],0.266 µM (active)
same,Potency,[5],0.75 µM (active)
same,Potency,[3],1.03 µM (active)
COc1cc2nc(Cl)nc(N)c2cc1OC,outcome,[1],inactive
same,max response,[5],0.108%
same,max response,[4],-0.129%
CC1CCCCN1CCCOC(=O)c1ccc(OC2CCCCC2)cc1 (centres undefined),max response,[1],-16.2%
same,outcome,[5],inactive
same,max response,[4],-13.4%
O=C(c1cc(O)c(O)c(O)c1)c1ccc(O)c(O)c1O,max response,[1],-19.4%
same,max response,[5],-2.77%
CC(C)(C)NCC(O)COc1ccccc1OCC1CCCO1 (centres undefined),max response,[1],-2.81%
same,max response,[2],-1.05%
same,outcome,[4],inactive
c1ccc(C(O[C@H]2CCCN(CCc3ccc4c(c3)OCO4)C2)c2ccccc2)cc1,max response,[1],-1.12%
same,max response,[5],0.583%
same,max response,[3],-8.06%
same,max response,[4],-0.771%
CCCCCCCCCCCCCCCCCCN(C)C,max response,[1],-11.6%
same,max response,[2],-2.54%
same,max response,[4],0.657%
Cc1nn(-c2ccccc2)c(C)c1/C=N/N1CCN(Cc2ccccc2)CC1,max response,[1],4.78%
same,max response,[5],-14.9%
same,max response,[3],8.96%
same,max response,[4],3.85%
CCC(=O)Oc1ccc2c(c1)CC[C@@H]1[C@@H]2CC[C@@]2(C)[C@H]1C[C@@H](OC(=O)CC)[C@@H]2OC(=O)CC,max response,[1],-3.71%
same,max response,[5],-1.68%
same,outcome,[4],inactive
CCCCC(=O)OCC(=O)[C@H]1[C@H](C)C[C@H]2[C@@H]3C[C@H](F)C4=CC(=O)C=C[C@]4(C)[C@@]3(F)[C@@H](O)C[C@@]21C,max response,[1],-1.6%
same,max response,[5],1.04%
same,max response,[3],-3.44%
same,max response,[4],-6.1%
Nc1c2ccccc2nc2ccccc12,Potency,[6],10 µM (active)
same,Potency,[7],7.08 µM (active)
same,Potency,[8],10 µM (active)
same,Potency,[9],8.91 µM (active)
same,Potency,[1],8.41 µM (active)
same,Potency,[2],5.96 µM (active)
same,Potency,[4],21.1 µM (active)
